In PubChem BioAssay (EPA / NIEHS):
Results filed as inconclusive are left out. Active and inactive are the calls of the source. How the source made its calls, unless noted: active means hit-call score of the fitted dose curve at least 0.9, where 1 is the maximum; inconclusive means response in the unintended direction; inactive means score below 0.9.

How the values were obtained:
[1] = read-out: Glyceraldehyde-3-phosphate dehydrogenase (Homo sapiens) (UniProt P04406); assay: CLD_GAPDH_6hr: CellzDirect (CLD) Gene Expression Assay for Baseline Control (Glyceraldehyde 3-phosphate dehydrogenase) at 6 hours (AID 2283681);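 further: active means increased signal relative to DMSO vehicle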
Method in brief: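 GAPDH baseline-control readout from qNPA (S1 nuclease digestion, probe hybridization, chemiluminescence) in lysates of cultured human hepatocytes harvested 6 h post-dosing. Chemicals tested at multiple concentrations versus 0.2% DMSO vehicle; microscopy-based cytotoxicity flagged yes/no.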

[2] = read-out: ABC Transporter (ABCB1), ABCB1 (gene 5243); assay: CLD_ABCB1_24hr: CellzDirect (CLD) Gene Expression Assay for ABC Transporter (ABCB1) at 24 hours (AID 2283684)
Method in brief: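 ABCB1 mRNA induction versus 0.2% DMSO vehicle was read by qNPA chemiluminescence at 24 h. Cultured human hepatocytes from two donor preparations received daily fresh dosing, and phase-contrast cytotoxicity calls were annotated alongside the data.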

[3] = read-out: Broad substrate specificity ATP-binding cassette transporter ABCG2 (Homo sapiens) (UniProt Q9UNQ0); assay: CLD_ABCG2_24hr: CellzDirect (CLD) Gene Expression Assay for ABC Transporter (ABCG2) at 24 hours (AID 2283685)
Method in brief: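 ABCG2 mRNA induction, read as gain of chemiluminescent signal over 0.2% DMSO, was measured by quantitative nuclease protection at 24 h. Cultured human liver hepatocytes were given fresh dosing solutions of test chemicals at several concentrations each day.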

[4] = read-out: Cytochrome P450 2C9 (Homo sapiens) (UniProt P11712); assay: CLD_CYP2C9_24hr: CellzDirect (CLD) Gene Expression Assay for xenobiotic metabolism (CYP2C9) at 24 hours (AID 2283688)
Method in brief: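 Induction of CYP2C9 mRNA was quantified by quantitative nuclease protection assay (chemiluminescence), gain of signal versus 0.2% DMSO vehicle, 24 h after dosing. Human primary hepatocytes (two donors) received fresh chemical daily at multiple concentrations; morphology-based cytotoxicity flagged yes/no.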

[5] = read-out: Cytochrome P450 3A4 (Homo sapiens) (UniProt P08684); assay: CLD_CYP3A4_24hr: CellzDirect (CLD) Gene Expression Assay for xenobiotic metabolism (CYP3A4) at 24 hours (AID 2283689)
Method in brief: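 CYP3A4 mRNA induction read by quantitative nuclease protection (chemiluminescence) 24 hr after dosing. Cultured human hepatocytes (two donor preparations) treated daily, vehicle 0.2% DMSO; phase-contrast morphology annotates cytotoxicity.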

[6] = read-out: HMG-CoA synthase (HMGCS2), HMGCS2 (gene 3158); assay: CLD_HMGCS2_24hr: CellzDirect (CLD) Gene Expression Assay for HMG-CoA synthase (HMGCS2) at 24 hours (AID 2283691)
Method in brief: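 qNPA with S1 nuclease digestion and chemiluminescent detection gave HMGCS2 transcript levels, fitted upward against 0.2% DMSO vehicle. Cultured human hepatocytes (two donors) received fresh compound daily and were harvested at 24 h; phase-contrast morphology flagged cytotoxicity.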

[7] = read-out: Glyceraldehyde-3-phosphate dehydrogenase (Homo sapiens) (UniProt P04406); assay: CLD_GAPDH_24hr: CellzDirect (CLD) Gene Expression Assay for Baseline Control (Glyceraldehyde 3-phosphate dehydrogenase) at 24 hours (AID 2283692)
Method in brief: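 GAPDH baseline-control readout: qNPA chemiluminescent mRNA signal in human primary hepatocytes harvested 24 h after daily dosing, normalised to 0.2% DMSO with positive fitting direction; cytotoxicity annotated by phase-contrast morphology.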

[8] = read-out: alkyl and aryl transferase (GSTA2), GSTA2 (gene 2939); assay: CLD_GSTA2_24hr: CellzDirect (CLD) Gene Expression Assay for alkyl and aryl transferase (GSTA2) at 24 hours (AID 2283693)
Method in brief: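 GSTA2 transcript levels were quantified by quantitative nuclease protection assay in primary human hepatocytes 24 h after daily dosing with fresh solutions at multiple concentrations; 0.2% DMSO vehicle as baseline, cytotoxicity flagged morphologically.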

[9] = read-out: Cytochrome P450 2C19 (Homo sapiens) (UniProt P33261); assay: CLD_CYP2C19_48hr: CellzDirect (CLD) Gene Expression Assay for xenobiotic metabolism (CYP2C19) at 48 hours (AID 2283700);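 further: fitted upward so actives raise CYP2C19 mRNA above the 0.2% DMSO vehicle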
Method in brief: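 CYP2C19 mRNA induction read by chemiluminescent quantitative nuclease protection assay after 48 h, with fresh compound added daily for two days to cultured human liver hepatocytes. Activity fitted upward against 0.2% DMSO vehicle.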

[10] = CLD_ACTIN_48hr: CellzDirect (CLD) Gene Expression Assay for Baseline Control (Actin) at 48 hours (AID 2283702)
Method in brief: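 Background-control actin mRNA read by qNPA chemiluminescence at 48 h. Human hepatocyte cultures from two donors received fresh multi-concentration chemical doses daily for two days; 0.2% DMSO served as vehicle baseline.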

[11] = read-out: Cytochrome P450 2B6 (Homo sapiens) (UniProt P20813); assay: CLD_CYP2B6_24hr: CellzDirect (CLD) Gene Expression Assay for xenobiotic metabolism (CYP2B6) at 24 hours (AID 2283686)
Method in brief: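 qNPA chemiluminescent measurement of mRNA at 24 hours in human primary hepatocyte cultures from two donor preparations, with daily fresh dosing and 0.2% DMSO vehicle as baseline. Morphology-based cytotoxicity flagged yes/no.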

[12] = read-out: sulfotransferase (SULT2A), SULT2A1 (gene 6822); assay: CLD_SULT2A_24hr: CellzDirect (CLD) Gene Expression Assay for sulfotransferase (SULT2A) at 24 hours (AID 2283694);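 on AC50: potency for increased SULT2A1 mRNA level as induction over DMSO baseline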
Method in brief: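 mRNA is measured by qNPA: probe hybridisation, S1 nuclease digestion, chemiluminescence, in lysates from human primary hepatocytes harvested 24 h after daily dosing. Vehicle was 0.2% DMSO. Phase-contrast microscopy flagged cytotoxicity (yes/no).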

[13] = read-out: Cytochrome P450 2C9 (Homo sapiens) (UniProt P11712); assay: CLD_CYP2C9_48hr: CellzDirect (CLD) Gene Expression Assay for xenobiotic metabolism (CYP2C9) at 48 hours (AID 2283701; active means hit-call score of the fitted dose curve at least 0.9, where 1 is the maximum; inactive means score below 0.9)
Method in brief: (§1)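 mRNA level measured by quantitative nuclease protection (S1 digestion, chemiluminescent detection) in lysates of human primary hepatocytes exposed 48 h with daily re-dosing. Induction fitted positively versus 0.2% DMSO; morphology-based cytotoxicity flagged yes/no.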

[14] = read-out: xenobiotic metabolism (CYP1A2), CYP1A2 (gene 1544); assay: CLD_CYP1A2_24hr: CellzDirect (CLD) Gene Expression Assay for xenobiotic metabolism (CYP1A2) at 24 hours (AID 2283683)
Method in brief: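 CYP1A2 mRNA induction measured by quantitative nuclease protection (chemiluminescent) in human primary hepatocytes 24 h after multi-concentration chemical dosing with daily fresh solutions. DMSO (0.2%) baseline; positive-direction fitting; morphology-based cytotoxicity noted.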

[15] = read-out: glucuronosyltransferase (UGT1A1), UGT1A1 (gene 54658); assay: CLD_UGT1A1_24hr: CellzDirect (CLD) Gene Expression Assay for glucuronosyltransferase (UGT1A1) at 24 hours (AID 2283696)
Method in brief: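 UGT1A1 transcript induction was measured by quantitative nuclease protection assay (chemiluminescence) in human hepatocyte cultures 24 h after daily fresh dosing, with 0.2% DMSO as vehicle and baseline.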

[16] = read-out: Cytochrome P450 3A4 (Homo sapiens) (UniProt P08684); assay: CLD_CYP3A4_48hr: CellzDirect (CLD) Gene Expression Assay for xenobiotic metabolism (CYP3A4) at 48 hours (AID 2283698)
Method in brief: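 CYP3A4 induction read by qNPA chemiluminescence after 48 h, with fresh dosing solutions on consecutive days, in cultured human hepatocytes (two donors). Vehicle 0.2% DMSO as baseline; microscopy-based cytotoxicity annotated yes/no alongside data.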

[17] = read-out: Cytochrome P450 2B6 (Homo sapiens) (UniProt P20813); assay: CLD_CYP2B6_48hr: CellzDirect (CLD) Gene Expression Assay for xenobiotic metabolism (CYP2B6) at 48 hours (AID 2283699);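 further: actives raise transcript level above DMSO so potency reflects induction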
Method in brief: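 CYP2B6 transcript induction, read by quantitative nuclease protection (S1 digestion, chemiluminescent detection) 48 h after dosing, is fitted upward against 0.2% DMSO. Cultured human liver primary cells, two donor preparations, received fresh chemical daily over multiple concentrations.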

[18] = read-out: xenobiotic metabolism (CYP2C9), CYP2C9 (gene 1559); assay: CLD_CYP2C9_48hr: CellzDirect (CLD) Gene Expression Assay for xenobiotic metabolism (CYP1A2) at 48 hours (AID 2283701)
Method in brief: as §1

[19] = read-out: ABC Transporter (ABCB1), ABCB1 (gene 5243); assay: CLD_ABCB1_48hr: CellzDirect (CLD) Gene Expression Assay for ABC Transporter (ABCB1) at 48 hours (AID 2283695)
Method in brief: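 ABCB1 mRNA was measured by quantitative nuclease protection assay (chemiluminescence) 48 h after dosing. Human hepatocyte cultures from two separate donors received fresh dosing solutions daily for two days, with 0.2% DMSO as vehicle. Positive-direction fit against DMSO.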

Measured: AC50

Cytochrome P450 3A4 (Homo sapiens), sequence (P08684 whole entry, looked up): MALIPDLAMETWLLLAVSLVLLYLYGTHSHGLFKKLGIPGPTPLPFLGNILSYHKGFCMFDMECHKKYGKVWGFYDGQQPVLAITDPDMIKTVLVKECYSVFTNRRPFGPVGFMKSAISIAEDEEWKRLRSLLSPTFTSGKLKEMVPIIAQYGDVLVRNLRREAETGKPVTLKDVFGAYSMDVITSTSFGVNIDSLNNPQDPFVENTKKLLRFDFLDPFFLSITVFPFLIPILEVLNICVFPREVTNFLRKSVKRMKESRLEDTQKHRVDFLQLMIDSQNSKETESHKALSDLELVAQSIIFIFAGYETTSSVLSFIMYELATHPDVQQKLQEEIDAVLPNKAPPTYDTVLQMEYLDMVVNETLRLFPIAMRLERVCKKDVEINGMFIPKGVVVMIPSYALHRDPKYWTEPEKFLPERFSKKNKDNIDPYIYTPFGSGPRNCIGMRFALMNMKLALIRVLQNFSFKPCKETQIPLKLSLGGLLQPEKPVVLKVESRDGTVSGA
Broad substrate specificity ATP-binding cassette transporter ABCG2 (Homo sapiens), sequence (Q9UNQ0 whole entry, looked up): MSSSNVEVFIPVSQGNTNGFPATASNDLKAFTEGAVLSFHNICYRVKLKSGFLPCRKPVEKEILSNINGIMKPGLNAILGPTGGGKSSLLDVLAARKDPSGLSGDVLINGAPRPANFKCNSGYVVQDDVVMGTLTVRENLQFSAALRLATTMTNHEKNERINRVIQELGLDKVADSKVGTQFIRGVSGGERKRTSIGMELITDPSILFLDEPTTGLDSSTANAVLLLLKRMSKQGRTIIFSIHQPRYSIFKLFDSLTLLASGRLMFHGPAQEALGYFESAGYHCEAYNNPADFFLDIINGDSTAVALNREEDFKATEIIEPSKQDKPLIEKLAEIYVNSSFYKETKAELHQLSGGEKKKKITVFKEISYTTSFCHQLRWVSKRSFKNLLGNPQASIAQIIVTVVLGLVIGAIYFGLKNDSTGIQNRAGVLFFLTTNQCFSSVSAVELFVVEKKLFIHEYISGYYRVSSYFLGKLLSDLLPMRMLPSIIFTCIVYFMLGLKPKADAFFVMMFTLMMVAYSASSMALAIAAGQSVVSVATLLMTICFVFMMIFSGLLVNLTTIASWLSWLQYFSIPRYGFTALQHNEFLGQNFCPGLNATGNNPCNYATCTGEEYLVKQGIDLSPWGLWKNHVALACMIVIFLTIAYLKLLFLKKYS
Glyceraldehyde-3-phosphate dehydrogenase (Homo sapiens), sequence (P04406 whole entry, looked up): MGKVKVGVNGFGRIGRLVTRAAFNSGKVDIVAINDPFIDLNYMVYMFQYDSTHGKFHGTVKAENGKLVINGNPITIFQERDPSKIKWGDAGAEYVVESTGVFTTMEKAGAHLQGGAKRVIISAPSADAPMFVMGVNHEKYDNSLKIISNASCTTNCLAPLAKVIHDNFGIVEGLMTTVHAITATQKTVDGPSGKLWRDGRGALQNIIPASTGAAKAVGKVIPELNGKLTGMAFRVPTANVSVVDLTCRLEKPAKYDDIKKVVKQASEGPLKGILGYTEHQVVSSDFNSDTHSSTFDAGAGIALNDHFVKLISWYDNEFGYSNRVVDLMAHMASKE
Cytochrome P450 2C19 (Homo sapiens), sequence (P33261 whole entry, looked up): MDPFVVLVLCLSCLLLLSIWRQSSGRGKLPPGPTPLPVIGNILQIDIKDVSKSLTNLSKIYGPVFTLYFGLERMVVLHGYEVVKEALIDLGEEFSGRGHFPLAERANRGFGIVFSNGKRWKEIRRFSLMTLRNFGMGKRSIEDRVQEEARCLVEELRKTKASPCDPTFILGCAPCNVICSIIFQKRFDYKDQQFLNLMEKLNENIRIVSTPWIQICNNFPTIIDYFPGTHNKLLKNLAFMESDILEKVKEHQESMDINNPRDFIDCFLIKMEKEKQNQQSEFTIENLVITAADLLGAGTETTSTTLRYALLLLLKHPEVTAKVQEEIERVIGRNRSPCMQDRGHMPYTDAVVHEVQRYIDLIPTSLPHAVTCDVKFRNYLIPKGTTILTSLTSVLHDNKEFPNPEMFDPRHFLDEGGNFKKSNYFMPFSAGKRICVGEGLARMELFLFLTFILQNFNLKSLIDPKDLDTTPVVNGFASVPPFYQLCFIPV

CN=C=S
inactive: [1] | [2] | [3] | [4] | [5] | [6] | [7] | [8] | [9] | [10]

O=c1n(Cl)c(=O)n(Cl)c(=O)n1Cl
inactive: [1] | [2] | [11] | [4] | [5] | [7] | [8] | [12] | [9] | [13]

N#CN=C1SCCN1Cc1ccc(Cl)nc1
active: [11] 11600 nM | [5] 10900 nM
not listed: [10] | [12] | [15] | [16] | [17] | [18] | [19]
inactive: all other assays above

COC(=O)N(C(=O)N1CO[C@@]2(C(=O)OC)Cc3cc(Cl)ccc3C2=N1)c1ccc(OC(F)(F)F)cc1
active: [11] 1900 nM | [5] 6530 nM
inactive: [1] | [2] | [8] | [15]

CCOc1cc(C(C)(C)C)ccc1C1COC(c2c(F)cccc2F)=N1 (centres undefined)
inactive: [1] | [2] | [4] | [12] | [13]
active: [5] 1900 nM | [16] 1900 nM | [17] 2110 nM

CSC(=O)c1c(C(F)F)nc(C(F)(F)F)c(C(=O)SC)c1CC(C)C
inactive: [1] | [2] | [3] | [4] | [6] | [8] | [13]
active: [5] 2070 nM

Nc1c(Cl)c(Cl)nc(C(=O)O)c1Cl
inactive: [1] | [2] | [3] | [4] | [5] | [6] | [9] | [10]

CC(C)NC(=O)N1CC(=O)N(c2cc(Cl)cc(Cl)c2)C1=O
inactive: [1] | [2] | [4] | [12] | [15]
active: [5] 9310 nM | [17] 3920 nM

COP(=S)(OC)Oc1ccc([N+](=O)[O-])c(C)c1
active: [14] 1380 nM | [5] 16600 nM | [16] 47.2 nM | [17] 2670 nM
inactive: [1] | [2] | [7] | [8]

CCNP(=S)(OC)O/C(C)=C/C(=O)OC(C)C (centres undefined)
active: [5] 1940 nM
inactive: [1] | [2] | [4] | [13]

CCNC(=O)NC(=O)C(C#N)=NOC
inactive: [1] | [2] | [3] | [4] | [6] | [7] | [9] | [10]

Cn1c(-c2ccccc2)cc(-c2ccccc2)[n+]1C
active: [12] 8080 nM
inactive: [1] | [2] | [3] | [5] | [7] | [8] | [10]

O=C(O)c1c(Cl)ccc2cc(Cl)cnc12
active: [18] 69 nM
inactive: [1] | [14] | [2] | [3] | [4] | [5] | [7] | [9]

C=CCOC(=O)C(C)(C)OC(=O)c1cc(-n2c(=O)cc(C(F)(F)F)n(C)c2=O)ccc1Cl
inactive: [1] | [2] | [3] | [4] | [7] | [19] | [15] | [9] | [13] | [10]
active: [5] 470 nM

O=P(O)(O)CCCl
inactive: [1] | [14] | [2] | [11] | [5] | [7] | [8] | [10]

O=C1C2CC=CCC2C(=O)N1SC(Cl)(Cl)Cl (centres undefined)
inactive: [1] | [2] | [3] | [4] | [7] | [8] | [17] | [9]

CC(C)(C)C(=O)C(Oc1ccc(Cl)cc1)n1cncn1 (centres undefined)
active: [5] 1630 nM | [17] 3310 nM
inactive: [1] | [2] | [3] | [4] | [9]

CC(C)C1(C)N=C(c2ncccc2C(=O)O)NC1=O (centres undefined)
inactive: [1] | [2] | [3] | [4] | [7] | [8] | [9]
active: [11] 0.671 nM
